Compound activity (PubChem)
Dicer inh – inhibitors of Dicer pre-microRNA processing, primary screen, biochemical, cat-ELCCA, chemiluminescence; Endoribonuclease Dicer (Homo sapiens), Q9UPY3; cat-ELCCA pre-miR-21 Dicer processing; hits give high values; z-score at 25 µM; 6% of 47,000 active; in the data active means z-score above about 3, passing the limit was not always enough;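 further: plate controls were vehicle for no effect and no enzyme for full effect; higher signal means more uncleaved substrate so more Dicer inhibition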
Target sequence (Q9UPY3 whole entry, looked up): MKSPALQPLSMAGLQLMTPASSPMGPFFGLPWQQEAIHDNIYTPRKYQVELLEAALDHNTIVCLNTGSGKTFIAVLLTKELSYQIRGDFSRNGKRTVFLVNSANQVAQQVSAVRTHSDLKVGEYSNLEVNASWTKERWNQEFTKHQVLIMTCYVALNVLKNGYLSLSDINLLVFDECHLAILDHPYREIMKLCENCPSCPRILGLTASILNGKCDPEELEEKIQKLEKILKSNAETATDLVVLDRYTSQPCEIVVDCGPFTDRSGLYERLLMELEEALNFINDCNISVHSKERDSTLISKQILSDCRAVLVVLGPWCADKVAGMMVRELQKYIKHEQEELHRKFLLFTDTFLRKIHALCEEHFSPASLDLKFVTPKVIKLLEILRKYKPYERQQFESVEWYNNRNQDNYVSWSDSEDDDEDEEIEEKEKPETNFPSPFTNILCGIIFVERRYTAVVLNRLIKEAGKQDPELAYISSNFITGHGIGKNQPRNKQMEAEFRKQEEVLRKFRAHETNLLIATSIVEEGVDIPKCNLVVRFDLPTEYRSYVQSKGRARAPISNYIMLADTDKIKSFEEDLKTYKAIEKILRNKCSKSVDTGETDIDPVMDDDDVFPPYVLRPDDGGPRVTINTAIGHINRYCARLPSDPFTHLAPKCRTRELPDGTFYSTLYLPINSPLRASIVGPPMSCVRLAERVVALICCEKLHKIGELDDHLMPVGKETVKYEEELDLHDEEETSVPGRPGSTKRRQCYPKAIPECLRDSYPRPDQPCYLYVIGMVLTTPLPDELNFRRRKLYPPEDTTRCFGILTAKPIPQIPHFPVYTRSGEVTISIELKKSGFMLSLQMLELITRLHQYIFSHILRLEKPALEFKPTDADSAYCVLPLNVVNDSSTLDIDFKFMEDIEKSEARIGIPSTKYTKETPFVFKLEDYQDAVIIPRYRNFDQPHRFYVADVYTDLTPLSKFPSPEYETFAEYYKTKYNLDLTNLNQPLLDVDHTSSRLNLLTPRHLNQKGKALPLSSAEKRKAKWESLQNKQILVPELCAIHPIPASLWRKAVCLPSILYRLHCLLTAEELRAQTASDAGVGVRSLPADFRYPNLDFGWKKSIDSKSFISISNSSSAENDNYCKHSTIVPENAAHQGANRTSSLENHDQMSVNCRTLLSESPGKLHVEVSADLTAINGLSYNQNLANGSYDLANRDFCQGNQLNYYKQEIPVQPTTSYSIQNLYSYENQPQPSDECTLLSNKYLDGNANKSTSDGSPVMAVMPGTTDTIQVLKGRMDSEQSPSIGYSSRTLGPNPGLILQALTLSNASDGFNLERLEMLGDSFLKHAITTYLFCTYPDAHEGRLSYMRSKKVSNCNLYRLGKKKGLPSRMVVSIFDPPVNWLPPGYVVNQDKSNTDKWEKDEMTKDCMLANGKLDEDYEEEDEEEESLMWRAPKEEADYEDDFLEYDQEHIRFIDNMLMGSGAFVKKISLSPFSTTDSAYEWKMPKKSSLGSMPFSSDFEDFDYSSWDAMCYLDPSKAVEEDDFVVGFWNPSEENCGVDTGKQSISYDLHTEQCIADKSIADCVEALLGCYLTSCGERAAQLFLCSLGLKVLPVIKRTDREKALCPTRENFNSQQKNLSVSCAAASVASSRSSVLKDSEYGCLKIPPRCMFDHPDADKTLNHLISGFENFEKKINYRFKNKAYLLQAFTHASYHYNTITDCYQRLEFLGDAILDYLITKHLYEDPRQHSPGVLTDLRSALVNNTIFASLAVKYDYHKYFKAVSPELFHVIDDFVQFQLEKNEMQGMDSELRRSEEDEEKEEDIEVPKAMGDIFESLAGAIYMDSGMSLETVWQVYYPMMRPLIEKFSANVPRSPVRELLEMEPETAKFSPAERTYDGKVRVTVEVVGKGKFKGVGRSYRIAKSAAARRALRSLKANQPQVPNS
* = called active by the depositor. The full list was thinned out, with hits kept by preference.

SMILES	Dicer inh
O=C(CSc1nc2ccccc2nc1N1CCCC1)N1CCN(c2ccc(F)cc2)CC1	2.58
COC(=O)c1sc(N2C(=O)C(O)=C(C(=O)c3cccs3)C2c2ccc(OC)cc2)nc1C (stereo not given)	1.7
Fc1ccc(COc2ncnc3cc(Cl)ccc23)cc1	-0.18
CSc1nnc(-c2ccc(C)cc2)o1	0.94
Cc1ccc(O)c(C(=O)NNC(=S)Nc2ccc(Cl)cc2)c1	5.4*
CNC(=O)Nc1ccc(C(C)(C)C)cc1Cl	5.14*
COc1ccc(NC(=O)c2ccc(C)cc2N)c(N)c1	-0.73
CCOC(=O)c1cnc(N2CCOCC2)nc1N	-0.5
CNC(=S)NNC(=O)C(C)Oc1ccccc1-c1ccccc1 (stereo not given)	1.78
CN(C)/C=C/C(=O)c1cc(Cl)ccc1Cl	-0.56
COc1ccc(CCNC(=S)NCCc2ccccc2)cc1OC	0.7
Cc1ccc(N)c(C(=O)Nc2ccc(Cl)cc2)c1	5.07*
Cc1cc(F)ccc1S(=O)(=O)N(C(=O)c1cccnc1)c1ccc2oc(=O)sc2c1	4.84*
CC(=O)c1ccccc1C(=O)c1ccc(C(C)(C)C)cc1	-0.54
CC(C)c1ccc(C2C(C#N)=C(N)Oc3cc(O)ccc32)cc1 (stereo not given)	4.93*
CCN(CCS(=O)(=O)c1ccccc1)S(=O)(=O)c1ccc(Cl)cc1	-4.44
Cc1nc(C)c(Oc2ccc(Cl)cc2Cl)c(NCc2ccc(Cl)cc2)n1	-0.55
O=c1c2ccccc2cnn1-c1ccc(F)cc1	0.98
COC(=O)C(CCSC)NC(=O)c1cc2c(n(-c3ccccc3)c1=O)CCCC2=O (stereo not given)	2.11
S=C(NN=C1CCCCCC1)Nc1ccccc1	2.64
CCOC(=O)C(Sc1nc2sc3c(c2c(=O)n1C)CCCC3)C(C)=O (stereo not given)	-1.56
CCOC(=O)c1cnc2cc(Cl)c(F)cc2c1OCC	1.89
Cc1ccc(S(=O)(=O)NNC(=O)c2[nH]c3ccc([N+](=O)[O-])cc3c2-c2ccccc2)cc1	6.72*
O=C1CCCC2=C1C(c1ccc(Br)cc1)C1C(=O)c3ccccc3C1=N2 (stereo not given)	-0.78
COc1ccc(/C(O)=C2\C(=O)C(=O)N(CCN(C)C)C2c2ccccc2F)cc1 (stereo not given)	3.35*
SMILES	Dicer inh
CCOc1ccccc1C1C(C(=O)OCc2ccccc2)=C(C)NC2=C1C(=O)CC(C)(C)C2 (stereo not given)	-0.36
C/C(=N\Nc1c(Cl)cc(Cl)cc1Cl)c1cc(F)ccc1O	2.14
O=C(OC(Cc1ccccc1)C(F)(F)F)c1ccc(Cl)cc1Cl (stereo not given)	-0.27
Cc1c2n(c3ccccc13)CC/C2=N\Nc1ccc(Cl)cc1Cl	0.93
Cc1nnc(NC(=O)CCC(=O)O)s1	0.99
C(=C\c1nnnn1-c1ccccc1)/NCc1ccccc1	-0.29
Cn1c(-c2ccc(Cl)cc2)cnc1NCc1ccc(F)cc1F	3.27*
NC(=Nc1ccccc1)SCc1ccc([N+](=O)[O-])cc1	-1.44
O=C(Cn1nc2sc3ccccc3n2c(=O)c1=O)c1ccc(Cl)cc1	7.1
CCS(=O)(=O)Nc1c(C)n(C)n(-c2ccccc2)c1=O	1.74
Clc1ccc(Nc2nc(-c3ccncc3)cs2)cc1	5.61*
O=C(Cn1c(=O)sc2ccccc21)Nc1sc2c(c1C(=O)O)CCCC2	2.76
Clc1ccccc1C1Nc2ccccc2O1 (stereo not given)	0.47
N#Cc1sccc1CS(=O)c1ccc(Cl)cc1 (stereo not given)	-0.38
C=CCc1c(C)nc(-c2ccc(F)c(Cl)c2)[nH]c1=O	0.77
CCOC(=O)C(=CNc1cc(C(C)(C)C)nn1C)C(=O)OCC	-1.29
C#CCSC1=N/C(=C/N(C)C)C(=O)N1	8.98
CSc1sc(C(=O)O)c(-c2cccc(Cl)c2)c1C#N	-0.4
O=c1c(-n2nnc3ccccc32)c2oc3ccccc3nc-2c2ccccc12	-1.1
CCCC(=O)N(c1ccc2oc(=O)sc2c1)S(=O)(=O)c1ccc(F)cc1C	1.69
Cc1ccc(-c2nnc(-c3ccc(Br)cc3)o2)cc1	3.77*
CC(=NCCc1ccc(Cl)cc1)c1ccccc1O	5.19*
COc1cc(-n2c(SCC(=O)c3ccccc3)nc3ccccc3c2=O)c(OC)cc1Cl	-0.01
CN(C)/C=C1/N=C(c2ccccc2)OC1=O	1.15
N#CCCCSc1ncccc1C(=O)O	-0.75
SMILES	Dicer inh
CSC1=C(C#N)C(=O)NC(c2ccccc2O)S1 (stereo not given)	-0.17
COc1ccc(-c2nnc3c4ccccc4c(C)nn23)cc1S(=O)(=O)NCCO	0.97
COc1ccc(-c2cc(=O)c3cc(Cl)ccc3o2)cc1	-1.02
COC(=O)c1cc(S(=O)(=O)NCCc2c[nH]c3ccccc23)oc1C	-0.02
Clc1cccc(CSc2nnc3c(n2)[nH]c2ccccc23)c1	0.46
N/C(=N\C(=S)Nc1cc(Cl)ccc1Cl)c1ccccc1	0.67
Cc1[nH][nH]c(=O)c1C(c1c(C)[nH][nH]c1=O)c1c[nH]c2ccccc12	-6.84
CCS(=O)(=O)n1nc(-c2ccc(Cl)cc2)nc1SC	2.71
Cc1ccc(S(=O)(=O)Nc2cccc(-c3nnc(Cc4cc(F)cc(F)c4)o3)c2)cc1	0.28
CCCS(=O)(=O)c1c(S(=O)(=O)CCC)c2ccccn2c1C(=O)c1ccc(C)cc1	31.4
C=CCn1nc2sc3ccccc3n2c(=O)c1=O	1.15
COc1ccc(O)c(C2=NN3C(C2)c2cccc(OC)c2OC3c2cccc(OC)c2OC)c1 (stereo not given)	2.07
c1ccc(-c2ccc(-c3cnc(-c4ccccc4)o3)cc2)cc1	1.93
CCOC(=O)C(O)(NC(=O)c1ccccc1C)C(F)(F)F (stereo not given)	2.57
CC(=O)Nc1ccccc1OCCN(Cc1ccccc1)C(=O)c1ccc(Cl)cc1	0.24
Cc1c(S(=O)(=O)NCc2ccc(S(N)(=O)=O)cc2)sc2ccc(Cl)cc12	-7.68
CC(C)c1ccc(NC(=S)NC2CC3CCC2C3)cc1 (stereo not given)	-0.06
COc1cccc(C(O)c2nccn2C)c1OC (stereo not given)	3.14
COc1ccc(Nc2nc(-c3ccccn3)cs2)c(OC)c1	5.31*
COc1ccc2c(c1OC)C(=O)OC2Nc1ccc(S(N)(=O)=O)cc1 (stereo not given)	0.73
CC(C)c1ccc(C2C(C(=O)c3cccs3)=C(O)C(=O)N2CCN(C)C)cc1 (stereo not given)	4.66*
O=C(Nc1ccc2oc(-c3cccc(Cl)c3)nc2c1)c1ccc([N+](=O)[O-])o1	7.04
Cc1cc(=O)[nH]c(N/N=C\c2cccc3ccccc23)n1	3.32*
O=S(=O)(NCCc1ccccn1)c1ccc(-c2ccccn2)s1	-1.38
CCN(CC)c1ccc2c(c1)OC(N)=C(C#N)C2c1cccc(OC)c1 (stereo not given)	1.5
SMILES	Dicer inh
COc1ccc([N+](=O)[O-])c(SC(C)C(=O)O)n1 (stereo not given)	0.05
CC(=O)N1CCC(C(=O)Nc2nc3ccc(Cl)cc3s2)CC1	-1.03
Cc1cc(NS(=O)(=O)c2ccc(Nc3nc(-c4c(C)nc5ccccn45)cs3)cc2)no1	3.48*
O=C(c1nc2nc(-c3ccccc3)cc(C(F)(F)F)n2n1)N1CCOCC1	-0.57
CC(C(=O)NNC(=O)C(C)(C)C)n1nnc(-c2cc(C(F)(F)F)cc(C(F)(F)F)c2)n1 (stereo not given)	3.75*
CCOc1cc(C(Nc2ccccn2)c2ccc3cccnc3c2O)ccc1O (stereo not given)	11.2
Cc1cc(C)c2c(n1)sc1c(N3CCN(c4ccccc4)CC3)ncnc12	1.39
O=C1c2cccc3c(Sc4ccccc4)ccc(c23)C(=O)N1Cc1ccccc1	5.23*
CC1(C)CC(=O)C2=C(C1)N=C1c3ccccc3C(=O)C1C2c1ccc(F)cc1 (stereo not given)	1.02
CN(CCOC(=O)C(C)(C)C)c1nc2cc(Cl)ccc2s1	-1.84
